Holding throughout (test): NCI-60 one-dose screen, 48 h (100 = growth as untreated, 0 = no growth, -100 = all killed)
One experiment relates to NCI-H322M lung. The settings on record: 10 µM unless noted.
The next experiment relates to HOP-92 NSCLC. Conditions: 10 µM unless noted.
The test system of a further experiment is COLO 205 colon. Conditions: 10 µM.
Another experiment concerns K-562 leukemia. The settings on record: 10 µM unless noted.
A further experiment relates to HT29 colon. Conditions: 10 µM unless noted.
The next experiment has as its system U251 CNS. Conditions: 10 µM unless noted.
The next experiment concerns PC-3 prostate. The settings on record: 10 µM unless noted.
The next experiment has as its system SK-MEL-5 melanoma. Conditions: 10 µM unless noted.
The test system of the next experiment is EKVX NSCLC. Conditions: 10 µM unless noted.
The next experiment concerns CAKI-1 renal. The settings on record: 10 µM unless noted.
Another experiment has as its system CCRF-CEM leukemia. Conditions: 10 µM unless noted.
A further experiment has as its system SR leukemia. The settings on record: 10 µM.
Another experiment deals with RPMI-8226 leukemia. The settings on record: 10 µM unless noted.
The next experiment concerns OVCAR-5 ovarian. The settings on record: 10 µM unless noted.
The next experiment deals with IGROV1 ovarian. The settings on record: 10 µM.
The next experiment has as its system OVCAR-3 ovarian. The settings on record: 10 µM unless noted.
A further experiment concerns HS 578T breast. Conditions: 10 µM unless noted.
For another experiment, the system named is NCI-H522 lung. The settings on record: 10 µM unless noted.

The panel holds about 83,000 compounds, 20% with a hit somewhere; the sample as a whole holds those more often.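 Cells were grown in 96-well plates and exposed to the test compound at a single concentration for 48 hours; results are reported as percent growth, with values below 10 considered active.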 Unmarked numbers belong to inactive results. Calls of active or inactive are those of the source.

For `CCOc1ccc(C(O)CN(C)Cc2ccccc2)cc1Cl` (stereo not drawn), the growth with NCI-H322M lung is 102%; in the experiment on HOP-92 NSCLC, 75.4%; in the experiment on COLO 205 colon, 105%; with K-562 leukemia, 92.5%; in the experiment with HT29 colon, 98%; in the experiment on U251 CNS it was 97.4%. Further, the growth in the experiment on PC-3 prostate is 89.3%; in the experiment with SK-MEL-5 melanoma it was 93.2%; with EKVX NSCLC, 95.7%; with CAKI-1 renal, 93.3%; in the experiment with CCRF-CEM leukemia, 108%; in the experiment on SR leukemia, 95.7%. In addition, the growth is 104% in the experiment with RPMI-8226 leukemia; 102% in the experiment with OVCAR-5 ovarian; 106% with IGROV1 ovarian; 99.7% in the experiment with OVCAR-3 ovarian; 101% with HS 578T breast.
Take `CC(=O)C1CCC2C3CC=C4CC(OC(=O)Cc5ccc(N(CCCl)CCCl)cc5)CCC4(C)C3CCC12C` (stereo not drawn): the growth in the experiment on NCI-H322M lung is 119%; in the experiment on NCI-H522 lung, 80%; in the experiment with U251 CNS, 106%; in the experiment with PC-3 prostate it was 86.2%; in the experiment on SK-MEL-5 melanoma, 94.5%; in the experiment on EKVX NSCLC it was 83.1%. Also, the growth with CAKI-1 renal is 87.7%; with CCRF-CEM leukemia it was 64.5%; in the experiment on SR leukemia it was 52.7%; in the experiment with RPMI-8226 leukemia it was 73.2%; with OVCAR-5 ovarian it was 107%.
`CC(C)CCC1(CCO)C(=O)NC(=S)NC1=O`: the growth is 105% in the experiment on NCI-H322M lung; 107% with COLO 205 colon; 120% in the experiment on K-562 leukemia; 99.3% with HT29 colon; 97.2% with U251 CNS; 105% in the experiment with SK-MEL-5 melanoma. Also, the growth with EKVX NSCLC was 105%; in the experiment on CAKI-1 renal it was 102%; with CCRF-CEM leukemia it was 115%; in the experiment on SR leukemia it was 114%; with OVCAR-5 ovarian it was 99.5%; in the experiment with OVCAR-3 ovarian it was 108%. Also, in the experiment with HS 578T breast, the growth was 114%.
Regarding `O=C(N/N=C/c1ccc(N(CCCl)CCCl)cc1)c1cc(=O)[nH]c(=O)[nH]1`, the growth in the experiment with NCI-H322M lung is 92.9%; in the experiment on NCI-H522 lung, 96.7%; in the experiment on U251 CNS, 98.2%; in the experiment with PC-3 prostate, 89.2%; in the experiment with SK-MEL-5 melanoma, 98.9%; with EKVX NSCLC, 115%. In addition, the growth was 86.7% in the experiment on RPMI-8226 leukemia, 134% with OVCAR-5 ovarian, 83.9% with IGROV1 ovarian and 105% in the experiment with HS 578T breast.
`C/C(=N/OC(=O)N(C)C)c1ccc(Cl)cc1Cl`: the growth with NCI-H522 lung was 83.6%; in the experiment with COLO 205 colon, 110%; in the experiment with K-562 leukemia, 106%; with PC-3 prostate it was 118%; in the experiment with SK-MEL-5 melanoma, 103%; in the experiment with CAKI-1 renal, 96.6%. Further, the growth was 94.1% in the experiment on CCRF-CEM leukemia; 87.2% in the experiment on SR leukemia; 103% in the experiment with RPMI-8226 leukemia; 106% in the experiment on OVCAR-5 ovarian; 104% with IGROV1 ovarian; 99.5% in the experiment on OVCAR-3 ovarian. Also, the growth with HS 578T breast was 107%.
As to `NS(=O)(=O)c1nc[nH]c1[N+](=O)[O-]`, the growth is 110% in the experiment with NCI-H322M lung; 109% with NCI-H522 lung; 113% in the experiment on COLO 205 colon; 101% in the experiment on K-562 leukemia; 119% in the experiment with U251 CNS; 117% with EKVX NSCLC. The growth in the experiment with CCRF-CEM leukemia is 106%; in the experiment with SR leukemia it was 102%; in the experiment on RPMI-8226 leukemia it was 101%; with OVCAR-5 ovarian, 96.7%; in the experiment with IGROV1 ovarian, 115%; with OVCAR-3 ovarian, 115%. The growth in the experiment on HS 578T breast was 112%.
Consider `N#CC1=C(N)Oc2cc3c(cc2C1c1cccs1)OCO3` (stereo not drawn), for which the growth was 40.5% with NCI-H322M lung; -26% (active) in the experiment on NCI-H522 lung; -7.45% (active) with COLO 205 colon; 8.98% (active) in the experiment with HT29 colon; 25.4% in the experiment with U251 CNS; 24% in the experiment with PC-3 prostate. The growth in the experiment with SK-MEL-5 melanoma is 16.2%; with EKVX NSCLC it was 53.7%; with CAKI-1 renal, 43.4%; in the experiment with CCRF-CEM leukemia, 21.4%; with SR leukemia, 16.2%; in the experiment on RPMI-8226 leukemia, 24.9%. The growth in the experiment on OVCAR-5 ovarian was 52.2%; in the experiment with HS 578T breast it was 24.6%.
As for `CC1=C(SCCC(=O)OCC(=O)NCCC[Te]c2ccccc2)C(=O)c2ccccc2C1=O`, the growth is -6.75% (active) with NCI-H522 lung; 10.2% in the experiment on K-562 leukemia; 11.2% in the experiment on HT29 colon; -5.81% (active) in the experiment on U251 CNS; -9.1% (active) in the experiment on PC-3 prostate; -61.4% (active) with SK-MEL-5 melanoma. Moreover, the growth in the experiment on EKVX NSCLC is -3.84% (active); in the experiment with CAKI-1 renal, 27.4%; in the experiment with RPMI-8226 leukemia, -8.41% (active); with OVCAR-5 ovarian, -0.604% (active); in the experiment with OVCAR-3 ovarian, -25.6% (active); with HS 578T breast, -16.9% (active).
For the compound `CC1(C)N=C(N)N=C(N)N1c1cccc(C(=O)Nc2cccc(S(=O)(=O)F)c2)c1`, the growth was 100% with NCI-H322M lung; 99.8% in the experiment on NCI-H522 lung; 120% in the experiment on COLO 205 colon; 118% in the experiment on K-562 leukemia; 99.8% with U251 CNS; 97.1% in the experiment on PC-3 prostate. Moreover, the growth was 99.8% in the experiment on SK-MEL-5 melanoma; 98.8% in the experiment with CAKI-1 renal; 104% in the experiment on SR leukemia; 95.5% in the experiment on RPMI-8226 leukemia; 89.4% in the experiment on OVCAR-5 ovarian; 105% in the experiment on IGROV1 ovarian. Also, the growth in the experiment on OVCAR-3 ovarian was 112%; with HS 578T breast, 92.7%.
For the compound `C[CH2][Pb]([CH2]C)([CH2]C)[O]C(=O)c1ccc(N)cc1`, the growth in the experiment with NCI-H322M lung is 79.6%; in the experiment with COLO 205 colon, 92.5%; in the experiment on K-562 leukemia, 38.6%; with HT29 colon, 79.8%; in the experiment with U251 CNS, 77.4%; in the experiment on PC-3 prostate it was 57.5%. In addition, the growth in the experiment with SK-MEL-5 melanoma was 39%; in the experiment on CAKI-1 renal, 65.5%; in the experiment on RPMI-8226 leukemia, 59.1%; with OVCAR-5 ovarian, 85.1%; in the experiment on OVCAR-3 ovarian it was 57.5%.
On to `[O]=[Sn]([CH]1CCCCC1)[CH]1CCCCC1`, for which the growth with COLO 205 colon is -89.9% (active); in the experiment with K-562 leukemia it was -8.85% (active); in the experiment on HT29 colon, -52.8% (active); in the experiment with U251 CNS it was -85.2% (active); with PC-3 prostate, -91.2% (active); in the experiment on SK-MEL-5 melanoma it was -98.5% (active). The growth in the experiment with EKVX NSCLC is -24.3% (active); in the experiment with CAKI-1 renal, -93.5% (active); in the experiment with CCRF-CEM leukemia it was -42.2% (active); in the experiment on SR leukemia, 14.8%; in the experiment on OVCAR-3 ovarian it was -98% (active); with HS 578T breast, -19.5% (active).
With `O=[N+]([O-])c1cccc([As]=[As]c2cccc([N+](=O)[O-])c2)c1` (stereo not drawn), the growth with NCI-H322M lung is -97.4% (active); in the experiment on K-562 leukemia, -21.7% (active); in the experiment on HT29 colon it was -61.6% (active); in the experiment with U251 CNS, -96.1% (active); in the experiment on PC-3 prostate, -84.8% (active); with SK-MEL-5 melanoma it was -100% (active). The growth in the experiment on CAKI-1 renal was -95.9% (active); in the experiment on SR leukemia, -32% (active); in the experiment with RPMI-8226 leukemia, -39.3% (active); in the experiment on OVCAR-5 ovarian, -85.2% (active); in the experiment with IGROV1 ovarian, -57.8% (active); in the experiment on OVCAR-3 ovarian, -96.1% (active). In addition, the growth in the experiment with HS 578T breast was 6.73% (active).
